The structures appear in SMILES notation. The source made the active and inactive calls.

A short description of assay [1]: binders of probe aFSTL3 on microarray, primary screen, stem cell growth factor project, biochemical, small-molecule microarray, fluorescence 635/667 (AID 1064).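 Also: measures binding of the biotinylated anti-FSTL3 antibody to printed compounds.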 The note with it: higher = more signal.
Assay [2] can be described thus: binders from COS7 lysate, DM2A8 probe, primary screen, torsin A project, cell lysate, small-molecule microarray, fluorescence 635/667 (AID 1065). The settings on record: higher = more signal, COS7 lysate expressing mutant human TOR1A.
Assay [3] is described as follows: binders of probe aFGF2 on microarray, primary screen, stem cell growth factor project, biochemical, small-molecule microarray, fluorescence 635/667 (AID 1067).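 Also: measures binding of biotinylated aFGF2 protein to printed compounds on slides; z-score merges feature fluorescence and signal-to-noise across triplicate slides.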 The note with it: higher = more signal.
Assay [4] can be described thus: binders of probe aFGF10 on microarray, primary screen, stem cell growth factor project, biochemical, small-molecule microarray, fluorescence 635/667 (AID 1071).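 Also: score merges 667 nm spot intensity and signal to noise from triplicate slides.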 The settings on record: higher = more signal.
Assay [5] deals with Neurogenic locus notch homolog protein 2 (Homo sapiens) (UniProt Q04721). Kind of assay: Notch2 binders on small-molecule microarrays, primary screen, biochemical, small-molecule microarray, 635 nm fluorescence, stem cell growth factors (AID 1073). The note with it: Notch2 binding, higher = more signal.
For assay [6], the target named is Pro-neuregulin-1, membrane-bound isoform (Homo sapiens) (UniProt Q02297). Kind of assay: NRG1 binders on small-molecule microarrays, primary screen, psychiatric disease protein project, biochemical, small-molecule microarray, fluorescence 635/667 (AID 1075).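 Also: score combines 667 nm spot fluorescence with signal to noise.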 The note with it: NRG1 binding, 635 nm fluorescence, higher = more signal.
Assay [7] relates to Neuregulin-1 EGF-like domain. The experiment in a line: binders of neuregulin-1 EGF-like domain, primary screen, biochemical, small-molecule microarray, 635 nm fluorescence (AID 1081).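 Also: binding of the protein to compounds printed on small-molecule microarray slides.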 The note with it: small-molecule microarray binding, higher = more signal.
Assay [8] is described as follows: FRG1 promoter luciferase signal modulators, primary screen, FRG1 inhibition for FSHD, cell-based, C2C12 myotubes, firefly/Renilla luciferase, luminescence (AID 1084). The note with it: higher = more signal, called active from +8 up or from −8 down.
A short description of assay [9]: binders of probe aFST on microarray, primary screen, stem cell growth factor project, biochemical, small-molecule microarray, fluorescence 635/667 (AID 1086).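 Also: score merges 667 nm fluorescence with signal-to-noise of each printed compound spot.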 The settings on record: higher = more signal.
Assay [10] is described as follows: binders of probe aHhip on microarray, primary screen, stem cell growth factor project, biochemical, small-molecule microarray, fluorescence 635/667 (AID 1087).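 Also: score merges spot fluorescence at 667nm with spot signal to noise ratio.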 The settings on record: higher = more signal.
In assay [11] the test system is PRMT1 (protein arginine N-methyltransferase 1). Kind of assay: PRMT1 binders on small-molecule microarrays, primary screen, biochemical, small-molecule microarray, 635 nm fluorescence (AID 1088).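 Also: binding of Prmt1 protein to compounds spotted on small-molecule microarray slides.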 The settings on record: small-molecule microarray binding, higher = more signal.
Assay [12] can be described thus: yeast growth modulation, basal conditions, primary screen, YJM789 clinical isolate, OD600, 24 h (AID 1089).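 Also: growth of clinical yeast isolate S. cerevisiae YJM 789 seeded 1000 cells per well; test concentration not given here.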 The note with it: S. cerevisiae YJM789 growth, higher = more signal, called active from +8 up or from −8 down.
A short description of assay [13]: fission yeast growth modulation, primary screen, strain 972, OD600, 24 h, no modulator (AID 1090).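 Also: basal condition with compound alone and no growth modifier present; test concentration not given here.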 The note with it: S. pombe 972 growth, higher = more signal, called active from +8 up or from −8 down.
Assay [14] can be described thus: S. cerevisiae growth modulation with rapamycin, primary screen, strain BY4716, OD600, 96 h (AID 1091). Also: test concentration not given here. The settings on record: higher = more signal, called active from +8 up or from −8 down.
Assay [15] deals with Torsin-1A-interacting protein 2 (Homo sapiens) (UniProt Q8NFQ8). Kind of assay: LULL1 binders on small-molecule microarray, primary screen, cell lysate, human LULL1 lysate, 635/667 nm fluorescence (AID 1092).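 Also: probe is lysate of COS7 cells overexpressing human LULL1; score merges per-feature 667 nm fluorescence with signal-to-noise.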 The settings on record: hLULL1 lysate binding, 635 nm fluorescence, higher = more signal.
Assay [16] is described as follows: E. coli growth modulation, two-sided OD650, primary screen, E. coli filamentation project, strain DRC41, 24 h (AID 1093).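 Also: MC1000 strain lacking acrAB efflux and sulA so SOS filamentation is blocked; test concentration not given here.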 The settings on record: OD650, 24 h, higher = more signal, called active from +8 up or from −8 down.
Assay [17] is described as follows: small-molecule microarray binders of probe aLefty2, primary screen, biochemical, biotinylated probe, 635/667 nm fluorescence (AID 1094).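 Also: score merges spot fluorescence near 667 nm with spot signal-to-noise ratio.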 The settings on record: higher = more signal.
For assay [18], the system named is Noggin (protein binding on small-molecule microarray). Kind of assay: Noggin binders on small-molecule microarray, primary screen, biochemical, 635/667 nm fluorescence (AID 1095).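 Also: score merges 667 nm feature fluorescence with signal to noise over triplicate slides.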 The settings on record: 635 nm fluorescence, higher = more signal.
Assay [19] addresses Neurogenic locus notch homolog protein 3 (Homo sapiens) (UniProt Q9UM47). The experiment in a line: NOTCH3 binders on small-molecule microarray, primary screen, biochemical, 635/667 nm fluorescence (AID 1096). The settings on record: NOTCH3 binding, 635 nm fluorescence, higher = more signal.
The nature of assay [20]: small-molecule microarray binders of probe aEGFR, primary screen, biochemical, biotinylated probe, 635/667 nm fluorescence (AID 1097).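 Also: probe is a biotinylated anti-EGFR antibody binding compounds printed on slides; score combines fluorescence near 667 nm and signal to noise of each spot.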 The settings on record: higher = more signal.

Chain of Neurogenic locus notch homolog protein 2 (Homo sapiens) (Q04721 whole entry, looked up, canonical isoform): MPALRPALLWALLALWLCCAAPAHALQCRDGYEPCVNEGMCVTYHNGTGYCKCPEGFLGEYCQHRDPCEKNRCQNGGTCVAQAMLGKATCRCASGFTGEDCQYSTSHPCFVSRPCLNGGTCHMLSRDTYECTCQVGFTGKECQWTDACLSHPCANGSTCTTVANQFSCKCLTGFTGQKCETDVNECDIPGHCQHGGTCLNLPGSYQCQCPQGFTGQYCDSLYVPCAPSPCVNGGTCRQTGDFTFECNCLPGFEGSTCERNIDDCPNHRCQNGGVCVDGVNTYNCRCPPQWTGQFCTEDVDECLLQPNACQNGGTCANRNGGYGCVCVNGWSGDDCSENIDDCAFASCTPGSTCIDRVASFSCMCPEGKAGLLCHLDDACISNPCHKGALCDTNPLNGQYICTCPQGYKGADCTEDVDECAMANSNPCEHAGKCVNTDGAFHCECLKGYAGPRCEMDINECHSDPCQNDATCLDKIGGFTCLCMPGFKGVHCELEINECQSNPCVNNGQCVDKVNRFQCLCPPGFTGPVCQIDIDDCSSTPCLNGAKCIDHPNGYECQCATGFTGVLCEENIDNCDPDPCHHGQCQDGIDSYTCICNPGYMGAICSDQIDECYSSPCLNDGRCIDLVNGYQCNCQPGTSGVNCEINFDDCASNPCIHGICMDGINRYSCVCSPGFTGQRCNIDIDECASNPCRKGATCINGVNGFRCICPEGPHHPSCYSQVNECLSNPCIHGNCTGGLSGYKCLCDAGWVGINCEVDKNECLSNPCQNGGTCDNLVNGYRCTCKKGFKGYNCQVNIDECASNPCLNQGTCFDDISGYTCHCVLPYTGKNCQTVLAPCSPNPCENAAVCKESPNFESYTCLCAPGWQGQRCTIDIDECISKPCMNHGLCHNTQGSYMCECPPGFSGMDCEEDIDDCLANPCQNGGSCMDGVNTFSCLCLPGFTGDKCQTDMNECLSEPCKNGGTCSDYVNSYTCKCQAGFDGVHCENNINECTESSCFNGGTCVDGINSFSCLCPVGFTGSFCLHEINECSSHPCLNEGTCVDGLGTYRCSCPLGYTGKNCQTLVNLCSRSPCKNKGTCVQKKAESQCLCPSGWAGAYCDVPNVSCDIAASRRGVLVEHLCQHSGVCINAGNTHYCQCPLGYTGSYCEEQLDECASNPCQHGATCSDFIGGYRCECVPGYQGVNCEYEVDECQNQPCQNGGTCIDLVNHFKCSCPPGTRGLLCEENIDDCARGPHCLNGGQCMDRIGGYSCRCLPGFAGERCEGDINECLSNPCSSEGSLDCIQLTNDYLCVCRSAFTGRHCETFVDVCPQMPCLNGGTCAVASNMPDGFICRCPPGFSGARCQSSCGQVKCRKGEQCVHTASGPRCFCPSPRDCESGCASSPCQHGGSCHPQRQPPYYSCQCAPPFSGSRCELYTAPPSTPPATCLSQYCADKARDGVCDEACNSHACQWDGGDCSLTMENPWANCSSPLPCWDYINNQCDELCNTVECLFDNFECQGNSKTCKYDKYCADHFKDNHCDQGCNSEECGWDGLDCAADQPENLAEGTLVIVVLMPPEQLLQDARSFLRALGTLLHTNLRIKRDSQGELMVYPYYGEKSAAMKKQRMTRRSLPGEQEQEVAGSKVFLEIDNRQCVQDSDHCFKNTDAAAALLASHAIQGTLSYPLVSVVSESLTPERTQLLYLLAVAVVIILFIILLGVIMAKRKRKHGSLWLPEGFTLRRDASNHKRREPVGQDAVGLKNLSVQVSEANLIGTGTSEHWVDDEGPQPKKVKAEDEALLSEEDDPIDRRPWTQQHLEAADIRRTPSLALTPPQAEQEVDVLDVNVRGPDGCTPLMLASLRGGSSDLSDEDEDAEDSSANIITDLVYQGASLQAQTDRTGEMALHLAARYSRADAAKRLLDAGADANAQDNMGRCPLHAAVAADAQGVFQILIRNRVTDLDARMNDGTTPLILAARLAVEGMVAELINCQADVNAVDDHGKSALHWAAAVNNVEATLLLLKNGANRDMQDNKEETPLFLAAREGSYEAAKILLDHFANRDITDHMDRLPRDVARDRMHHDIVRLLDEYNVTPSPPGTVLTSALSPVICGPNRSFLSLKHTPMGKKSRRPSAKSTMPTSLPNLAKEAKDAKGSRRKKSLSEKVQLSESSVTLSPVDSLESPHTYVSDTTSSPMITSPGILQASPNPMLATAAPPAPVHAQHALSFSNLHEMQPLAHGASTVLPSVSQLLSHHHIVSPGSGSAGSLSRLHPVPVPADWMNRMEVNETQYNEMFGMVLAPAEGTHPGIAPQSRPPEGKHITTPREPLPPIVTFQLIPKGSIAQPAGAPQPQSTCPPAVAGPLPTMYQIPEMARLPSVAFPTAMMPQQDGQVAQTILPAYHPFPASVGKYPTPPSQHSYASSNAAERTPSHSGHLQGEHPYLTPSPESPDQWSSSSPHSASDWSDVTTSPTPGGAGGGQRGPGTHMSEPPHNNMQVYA
Chain of Pro-neuregulin-1, membrane-bound isoform (Homo sapiens) (Q02297 whole entry, looked up, the tested form may be a part, canonical isoform): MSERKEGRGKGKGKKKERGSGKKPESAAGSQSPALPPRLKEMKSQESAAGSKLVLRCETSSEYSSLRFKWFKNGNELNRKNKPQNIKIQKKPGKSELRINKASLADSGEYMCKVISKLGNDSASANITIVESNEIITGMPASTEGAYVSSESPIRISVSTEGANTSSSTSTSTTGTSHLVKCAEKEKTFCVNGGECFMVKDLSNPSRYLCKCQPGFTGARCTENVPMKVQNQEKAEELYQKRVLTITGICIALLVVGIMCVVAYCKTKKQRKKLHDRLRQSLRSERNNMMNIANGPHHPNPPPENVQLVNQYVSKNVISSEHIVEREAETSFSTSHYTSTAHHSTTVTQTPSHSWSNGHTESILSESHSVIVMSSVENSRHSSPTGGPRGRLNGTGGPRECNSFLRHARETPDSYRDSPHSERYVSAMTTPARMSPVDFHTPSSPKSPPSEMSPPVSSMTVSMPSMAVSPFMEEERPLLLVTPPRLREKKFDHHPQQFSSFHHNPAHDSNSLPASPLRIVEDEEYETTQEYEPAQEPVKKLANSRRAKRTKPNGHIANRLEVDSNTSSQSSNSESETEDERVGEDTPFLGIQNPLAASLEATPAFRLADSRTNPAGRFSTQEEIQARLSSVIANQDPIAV
Chain of Torsin-1A-interacting protein 2 (Homo sapiens) (Q8NFQ8 whole entry, looked up): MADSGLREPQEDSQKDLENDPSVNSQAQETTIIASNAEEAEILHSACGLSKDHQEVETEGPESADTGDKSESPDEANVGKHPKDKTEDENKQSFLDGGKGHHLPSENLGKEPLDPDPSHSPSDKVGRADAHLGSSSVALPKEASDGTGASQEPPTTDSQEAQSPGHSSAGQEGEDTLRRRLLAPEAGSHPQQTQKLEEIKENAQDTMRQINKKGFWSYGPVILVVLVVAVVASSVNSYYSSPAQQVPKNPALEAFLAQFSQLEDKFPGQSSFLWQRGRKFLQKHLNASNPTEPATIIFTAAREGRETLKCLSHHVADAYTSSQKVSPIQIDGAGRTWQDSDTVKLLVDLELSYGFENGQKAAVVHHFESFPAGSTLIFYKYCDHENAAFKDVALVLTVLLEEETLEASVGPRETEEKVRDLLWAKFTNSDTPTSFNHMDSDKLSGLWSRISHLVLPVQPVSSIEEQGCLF

Regarding `C=C(/C(=C/C[C@H](OC(C)=O)c1ccc(CO)o1)c1cc(C(=O)OC)ccc1OC)C(C)C`, the composite z-score in [1] is -0.0849; in assay [2], -0.442; in assay [3] it was -0.0637; in assay [4] it was 0.597; in assay [5], 0.102; in assay [6] it was -0.306. Moreover, the composite z-score in [7] is 0.53; in assay [9], 0.031; in assay [10] it was 0.119; in assay [11], 0.57; in assay [15] it was 0.381; in assay [17], -0.0485. Besides, the composite z-score in assay [18] is 0.58; in assay [19] it was 0.368; in assay [20] it was -0.0206. The z-score was -0.601 (inactive) in [8]; 1.02 (inactive) in [12]; -0.967 (inactive) in assay [13]; 0.0168 (inactive) in assay [14]; 0.865 (inactive) in assay [16].

`C=CC[C@]1(C(=O)NCc2ccccc2)N=C(c2ccc(OCCCO)cc2)O[C@H]1c1ccccc1N=[N+]=[N-]`: the composite z-score in assay [1] was -0.158; in assay [2], 1.46; in assay [3], 0.282; in assay [4] it was 0.399; in assay [5] it was 1.13; in assay [6] it was 1.24. Further, the composite z-score was 1.04 in assay [7]; 1.08 in [9]; -0.171 in assay [10]; 1.22 in assay [11]; 3.24 in assay [15]; 0.17 in [17]. Moreover, the composite z-score came out at 0.0073 in [18], 1.11 in [19] and 0.0968 in assay [20]. In addition, the z-score in assay [8] is -0.71 (inactive); in [12] it was -1.33 (inactive); in [13] it was 0.0342 (inactive); in assay [14] it was 0.511 (inactive); in assay [16] it was 0.73 (inactive).

Take `C=CCNC(=O)[C@@H]1[C@H]2C(=O)O[C@H](c3ccccc3)[C@H](c3ccccc3)N2[C@H](c2ccc(OCCO)cc2)[C@@]12C(=O)Nc1ccc(C#CCC(C(=O)OC)C(=O)OC)cc12`: the composite z-score in assay [1] was 0.148; in assay [2] it was 0.694; in assay [3] it was 0.0185; in assay [4] it was 0.721; in assay [5] it was 0.89; in assay [6] it was 1.81. The composite z-score in assay [7] amounted to 1.3; in assay [9], 0.452; in assay [10], 0.0505; in assay [11], 1.53; in [15] it was 3.04; in assay [17] it was 0.0869. Further, the results for the composite z-score in assay [18], in [19] and in assay [20] were 1.31, 0.981 and -0.0466, respectively. The z-score in assay [8] was 0.141 (inactive); in assay [12] it was 1.87 (inactive); in [13], 2.03 (inactive); in [14], 3.83 (inactive); in assay [16], 1.92 (inactive).

On to `C[C@@]1([C@@H](NC(=O)c2ccc(-c3ccccc3)cc2)c2ccc(Cl)cc2)C[C@H]1C1CCCCC1`, for which the composite z-score in [1] was 0.512; in [2], 0.903; in [3], 0.276; in assay [4], 0.473; in assay [5], 1.43; in assay [6] it was 1.86. The composite z-score was determined as 0.883 in assay [7]; 0.893 in [9]; 0.133 in [10]; 0.497 in assay [11]; 2.54 in assay [15]; 0.101 in [17]. Moreover, the figures for the composite z-score in assay [18], in [19] and in assay [20] were 0.118, 0.73 and 0.302, respectively. Moreover, the z-score in assay [8] is -0.203 (inactive); in assay [12], 0.823 (inactive); in [13] it was -3.48 (inactive); in [14], 1.6 (inactive); in [16] it was -0.586 (inactive).

Turning to `NC(=O)NCC#Cc1ccc2c(c1)[C@]1(C(=O)N2)[C@H](c2ccc(O)cc2)N2[C@H](c3ccccc3)[C@H](c3ccccc3)OC(=O)[C@H]2[C@@H]1C(=O)O`, the composite z-score is 0.741 in assay [1]; -0.935 in [2]; -0.176 in assay [3]; -0.225 in assay [4]; -0.897 in [5]; 1.08 in assay [6]. Besides, the composite z-score is -0.224 in [7]; -0.0113 in [9]; -0.457 in assay [10]; -0.019 in assay [11]; 0.966 in assay [15]; -0.255 in [17]. The composite z-score in assay [18] is -0.581; in [19] it was -0.156; in assay [20], -0.191. For the same compound, the z-score in assay [8] is 0.473 (inactive); in assay [12] it was 0.801 (inactive); in assay [13] it was -0.0898 (inactive); in assay [14], 0.607 (inactive); in assay [16], -0.504 (inactive).

The values above are taken from PubChem BioAssay.
